Assay [1] deals with Cytochrome P450 1A2 (Homo sapiens) (UniProt P05177). Kind of assay: p450-cyp1a2 (AID 410; calls by dose curve; note: potency is the fitted concentration of half-maximal effect). The procedure, abridged:
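Luminescent readout of luciferin formed from Luciferin-ME by human CYP1A2; data normalized against complete inhibition by 57 uM furafylline. Enzyme 20nM, substrate 100uM at Km, 100mM KPO4 buffer, 60 min reaction at room temperature.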

Assay [2] addresses Mitogen-activated protein kinase 10 (Mus musculus) (UniProt Q61831). As to the kind of experiment: JNK3 AlphaScreen Assay (AID 530; active = well fitted curve in either direction with a large enough effect, not every such curve was filed as active;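 note: kinase came from lysate of stimulated human HepG2 cells; signal reports phosphorylation of biotinylated GST-cJun 1-79 at Ser73 with 10 µM ATP; series mostly up to about 57 µM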). In outline: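 Compound titrations were preincubated 15 minutes at room temperature with substrate, antibody and pre-activated JNK3-containing HepG2 lysate. Reactions were started with 10 uM ATP and stopped with EDTA-containing bead buffer for AlphaScreen detection.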
Background: Alpha assays give light when donor and acceptor beads are brought close together.

Assay [3] addresses 3',5'-cyclic-AMP phosphodiesterase 4B (Homo sapiens) (UniProt Q07343). Kind of assay: qHTS Assay for Inhibitors of PDE-IV (AID 607; active = well fitted activation curve with a large enough effect in the main read-out, with a control signal flat, not every such curve was filed as active). In outline:
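Live HEK293 cells with a modified cyclic nucleotide-gated (CNG) channel report intracellular cAMP via membrane-potential dye fluorescence (ex 535/em 590 nm). Endogenous PDE-IV was targeted. Compounds were tested at up to 22.9 uM final; RO 20-1724 100 uM served as control.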

For assay [4], the target named is Glucocorticoid receptor (Homo sapiens) (UniProt P04150). Kind of assay: GR-GFP Redistribution (AID 450;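 active = compounds whose dose series gives a full or clear partial fitted curve of increased nuclear translocation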; note: potency is the fitted concentration of half-maximal effect). The following applies: U2OS GR-GFP nuclear translocation, laser cytometry, 2 h.
Sequence of Glucocorticoid receptor (Homo sapiens) (P04150 whole entry, looked up, the tested form may be a part): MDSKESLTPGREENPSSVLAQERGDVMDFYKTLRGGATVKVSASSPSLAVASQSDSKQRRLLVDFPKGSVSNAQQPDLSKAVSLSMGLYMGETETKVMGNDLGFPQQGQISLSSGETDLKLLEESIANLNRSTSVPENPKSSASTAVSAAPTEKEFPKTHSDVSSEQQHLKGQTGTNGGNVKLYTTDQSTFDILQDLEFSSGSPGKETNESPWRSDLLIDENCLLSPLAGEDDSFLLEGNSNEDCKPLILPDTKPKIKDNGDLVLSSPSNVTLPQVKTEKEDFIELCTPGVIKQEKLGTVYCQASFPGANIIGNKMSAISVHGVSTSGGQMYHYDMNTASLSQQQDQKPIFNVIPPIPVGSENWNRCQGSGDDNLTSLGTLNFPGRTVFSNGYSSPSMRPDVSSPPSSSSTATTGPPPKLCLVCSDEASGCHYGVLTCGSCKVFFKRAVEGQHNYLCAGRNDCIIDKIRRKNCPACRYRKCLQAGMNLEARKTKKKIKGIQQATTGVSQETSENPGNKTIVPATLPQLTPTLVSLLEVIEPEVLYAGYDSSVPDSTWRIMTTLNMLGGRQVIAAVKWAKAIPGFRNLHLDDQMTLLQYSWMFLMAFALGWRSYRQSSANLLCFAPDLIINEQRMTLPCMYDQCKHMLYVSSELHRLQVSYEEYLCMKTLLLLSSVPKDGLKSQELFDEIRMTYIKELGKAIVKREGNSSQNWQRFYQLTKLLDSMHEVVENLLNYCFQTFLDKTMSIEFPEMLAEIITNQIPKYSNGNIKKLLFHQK
Assay [5] has the same target. Kind of assay: GR-EFC Redistribution (AID 451; calls by dose curve; note: potency is the fitted concentration of half-maximal effect). The following applies: CHO-K1 GR-EFC translocation, beta-gal luminescence, 2 h. The procedure, abridged: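 Translocation of GR-ED fusion to nuclear EA restores b-gal, read by luminescence after 1 h room-temperature detection. Engineered CHO-K1 biosensor cells, 1,000/well, exposed 2 h at 37 C to titrations up to 46 uM final.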

Assay [6] addresses Cytochrome P450 2C9 (Homo sapiens) (UniProt P11712). As to the kind of experiment: qHTS Assay for Inhibitors and Substrates of Cytochrome P450 2C9 (AID 883). Note: nearly all actives have a fitted effect of over 60% in size. The procedure, abridged: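 Turnover of Luciferin-H (100uM, KM) by 10nM human CYP2C9 was measured over 60 min at 37C with NADPH regeneration; inhibitors and some substrates reduce luminescence. Data normalized to sulphaphenazole 57uM.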
For orientation: Quantitative high-throughput screening tests each substance at several concentrations.

Assay [7] has as its target Cytochrome P450 3A4 (Homo sapiens) (UniProt P08684). As to the kind of experiment: qHTS Assay for Inhibitors and Substrates of Cytochrome P450 3A4 (AID 884). Note: series mostly up to about 57 µM; nearly all actives have a fitted effect of over 50% in size. In outline: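 20 nM human CYP3A4 with 25 uM Luciferin-PPXE (at KM) in 200 mM KPO4, preincubated 10 min with compound; NADPH regeneration started a 60 min RT reaction. Luciferin detected by luminescence, normalized to 57 uM ketoconazole as full inhibition.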

For assay [8], the target named is Cytochrome P450 2C19 (Homo sapiens) (UniProt P33261). As to the kind of experiment: qHTS Assay for Inhibitors and Substrates of Cytochrome P450 2C19 (AID 899). Note: nearly all actives have a fitted effect of over 60% in size. Note: potency is the fitted concentration of half-maximal effect. In outline:
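Reactions contain 5nM enzyme, 10uM Luciferin-H EGE (KM) and 50mM KPO4; compound preincubates 10 min at 37C, NADPH regeneration starts turnover for 60 min. Luminescence after detection reagent gives activity.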

Assay [9] can be described thus: Confirmation and Secondary Assay for Modulators of Hemoglobin Beta Chain Splicing at IVS2 654 locus (AID 910).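 Note: HeLa cells stably carrying EGFP split by mutant beta-globin IVS2-654 intron; per-well total GFP intensity by laser scanning cytometry after 2-day treatment.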 The procedure, abridged:
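Readout: per-well total peak green fluorescence (488 nm ex, 500–520 nm em) from objects 5–250 µm, reflecting correct splicing of an EGFP-654 reporter. Compounds were applied for 2 days at 37 °C to overnight-plated HeLa EGFP-654 cells; controls were DMSO and 500 nM IVS2-654 PNA.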

The nature of assay [10]: Confirmation and Secondary Assay for Modulators of Hemoglobin Beta Chain Splicing at IVS2 705 locus (AID 930).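 Note: HeLa cells stably expressing the EGFP-705 splicing reporter; GFP fluorescence per well restored by corrected splicing of the IVS2-705 intron in EGFP; series mostly up to about 46 µM.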 The procedure, abridged:
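First, HeLa EGFP-705 cells are seeded at 500/well in Optimem with 2% FCS and left overnight. Next, compound or DMSO is added for 2 days. Finally wells are laser-scanned and total peak GFP intensity scored.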

The target in assay [11] is Cytochrome P450 2D6 (Homo sapiens) (UniProt P10635). As to the kind of experiment: qHTS Assay for Inhibitors and Substrates of Cytochrome P450 2D6 (AID 891). Note: nearly all actives have a fitted effect of over 60% in size. Note: potency is the fitted concentration of half-maximal effect. In outline: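 Human CYP2D6 (5 nM) with 30 uM Luciferin-ME EGE (at Km) in 100 mM KPO4, compound preincubated 10 min, then NADPH regeneration system for 60 min at room temperature. Luciferin read by luminescence; normalized to 1.43 uM quinidine.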
Sequence of Cytochrome P450 2D6 (Homo sapiens) (P10635 whole entry, looked up): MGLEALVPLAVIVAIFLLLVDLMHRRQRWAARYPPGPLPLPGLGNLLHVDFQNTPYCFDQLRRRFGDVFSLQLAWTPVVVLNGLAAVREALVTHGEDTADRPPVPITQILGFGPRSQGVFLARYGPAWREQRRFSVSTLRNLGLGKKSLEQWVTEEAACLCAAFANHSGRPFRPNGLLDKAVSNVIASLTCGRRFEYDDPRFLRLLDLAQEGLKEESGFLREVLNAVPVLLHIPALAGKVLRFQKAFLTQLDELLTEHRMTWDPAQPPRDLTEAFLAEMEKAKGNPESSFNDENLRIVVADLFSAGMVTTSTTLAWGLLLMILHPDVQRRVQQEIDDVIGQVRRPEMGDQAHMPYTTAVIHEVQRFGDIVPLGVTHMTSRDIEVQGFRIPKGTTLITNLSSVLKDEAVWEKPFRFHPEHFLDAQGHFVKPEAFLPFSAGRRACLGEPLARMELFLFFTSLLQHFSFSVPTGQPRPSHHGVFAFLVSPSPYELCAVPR

For assay [12], the target named is Guanine nucleotide-binding protein G(i) subunit alpha-1 (Homo sapiens) (UniProt P63096). Kind of assay: qHTS Assay for Inhibitors of RGS12 GoLoco Motif Activity (Green Fluorophore) (AID 879).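 Note: negative values mean loss of peptide binding seen as reduced polarization.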 In outline: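 Fluorescence polarization assay: 50 nM Gαi1 with 10 nM FITC-labeled RGS12 GoLoco peptide in 10 mM Tris pH 7.5, 150 mM NaCl, 0.1 mM GDP, 0.05% NP40, 10 min at room temperature with compound.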

Assay [13] is described as follows: qHTS Assay for Identification of Small Molecule Antagonists for Thrombopoietin (TPO) Signaling Pathway (AID 918). Note: potency is the fitted concentration of half-maximal effect; nearly all actives have a fitted effect of over 60% in size. The following applies: TPO-dependent cell signaling reporter, antagonist mode. The procedure, abridged: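 Ba/F3 (murine, hTPO-R, GPIIb-luc reporter); overnight IL-3 withdrawal; cpd + TPO 26 pM final (EC50); 24 h 37 C/5% CO2; Steadylite luminescence after 10 min RT.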

Assay [14] deals with Muscarinic acetylcholine receptor M1 (Rattus norvegicus) (UniProt P08482). As to the kind of experiment: qHTS Assay for Antagonists of Acetylcholine Muscarinic M1 Receptor: Kinetic Measurement of Intracellular Calcium Response (AID 943).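 Note: Fluo-4 calcium signal as peak divided by basal fluorescence over 4 min; series mostly up to about 35 µM; nearly all actives have a fitted effect of over 75% in size.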 In outline: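 Rat M1-CHO cells, 2000/well, overnight → Fluo-4 no-wash dye with probenecid, 1 h 37C → compound 10 min, room temp → basal read 6 s → carbachol EC80 (100 nM) → 4 min kinetic read; peak/basal.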

The target in assay [15] is Pyruvate kinase (Leishmania mexicana) (UniProt Q27686). As to the kind of experiment: qHTS Validation Assay for Inhibitors of Leishmania Mexicana Pyruvate Kinase (AID 945). The procedure, abridged:
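qHTS eight-point titrations against 0.2 nM LmPYK (E451W) in imidazole buffer pH 7.2 with 0.5 mM PEP, 0.1 mM ADP; 1 h, room temperature. Readout: PKLight luminescence, normalized to neutral DMSO wells.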

Assay [16] deals with Alpha-galactosidase (Coffea arabica) (UniProt Q42656). Kind of assay: Counterscreen for Glucocerebrosidase Inhibitors: qHTS Assay for Coffee Bean alpha-Galactosidase at pH 4.5 (AID 957). Note: series mostly up to about 77 µM. In outline: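 Coffee bean alpha-galactosidase 2 nM, substrate 4-MU-alpha-Gal 80 uM, pH 4.5 citrate/Tween-20, 20 min RT. Cpd titration 0.7 nM–77 uM. Stop pH 10, fluorescence 365/440 nm; Hill-equation AC50.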
Sequence of Alpha-galactosidase (Coffea arabica) (Q42656 whole entry, looked up): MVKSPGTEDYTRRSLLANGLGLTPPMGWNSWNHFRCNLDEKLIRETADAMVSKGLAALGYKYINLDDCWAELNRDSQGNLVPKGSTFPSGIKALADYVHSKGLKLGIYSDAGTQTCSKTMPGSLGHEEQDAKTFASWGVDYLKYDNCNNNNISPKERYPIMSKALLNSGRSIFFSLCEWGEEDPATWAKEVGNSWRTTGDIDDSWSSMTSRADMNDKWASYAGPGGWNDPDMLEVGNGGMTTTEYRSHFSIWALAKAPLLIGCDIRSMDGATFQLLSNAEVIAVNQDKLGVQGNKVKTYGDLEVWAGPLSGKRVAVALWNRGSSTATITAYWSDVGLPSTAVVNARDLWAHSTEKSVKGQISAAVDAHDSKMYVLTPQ
On the technique in general: Counterscreens check selectivity or assay interference.

For assay [17], the target named is Pyruvate kinase PKM (Homo sapiens) (UniProt P14618). As to the kind of experiment: qHTS Assay for Inhibitors of Human Muscle Pyruvate Kinase (AID 958). In outline:
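A coupled luminescent readout tracked ATP made from ADP by purified PKM2. Final conditions included 0.1 nM enzyme, PEP and ADP at 0.5 and 0.1 mM, pH 7.2 imidazole buffer with BSA, and a one-hour room-temperature reaction.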

The target in assay [18] is Alpha-galactosidase A (Homo sapiens) (UniProt P06280). Kind of assay: Counterscreen for Glucocerebrosidase Inhibitors: qHTS Assay for Human alpha-Galactosidase at pH 4.5 (AID 992). In outline: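 Read-out is 4-methylumbelliferone fluorescence (365 nm excitation, 440 nm emission) after a pH 10 NaOH/glycine stop. Reactions held 2 nM enzyme and 80 uM substrate at pH 4.5 for 20 min at room temperature.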
Sequence of Alpha-galactosidase A (Homo sapiens) (P06280 whole entry, looked up): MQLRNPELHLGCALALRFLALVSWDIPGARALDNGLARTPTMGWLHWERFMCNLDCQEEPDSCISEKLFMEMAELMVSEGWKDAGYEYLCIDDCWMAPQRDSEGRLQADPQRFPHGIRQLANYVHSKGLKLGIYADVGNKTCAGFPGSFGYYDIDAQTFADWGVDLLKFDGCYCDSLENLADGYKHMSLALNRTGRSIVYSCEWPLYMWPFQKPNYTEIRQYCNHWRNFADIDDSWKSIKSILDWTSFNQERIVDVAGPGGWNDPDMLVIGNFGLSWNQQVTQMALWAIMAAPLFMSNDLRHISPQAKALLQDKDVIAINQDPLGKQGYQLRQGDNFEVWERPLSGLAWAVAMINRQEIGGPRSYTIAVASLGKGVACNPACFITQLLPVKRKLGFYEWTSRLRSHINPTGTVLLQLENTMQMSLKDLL

For assay [19], the target named is alpha-glucosidase (Oryza sativa, rice) (UniProt Q653V4). Kind of assay: Counterscreen for Glucocerebrosidase Inhibitors: qHTS Assay for Rice alpha-Glucosidase at pH 5.0 (AID 997). The procedure, abridged:
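Rice alpha-glucosidase (4 nM final) with 400 uM 4-methylumbelliferyl-alpha-D-glucopyranoside in citrate buffer pH 5.0, 20 min at room temperature, stopped at pH 10; fluorescence 365/440 nm, compounds 0.7 nM–77 uM, AC50 from Hill fits.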

For assay [20], the target named is Alpha-galactosidase (Coffea arabica) (UniProt Q42656). As to the kind of experiment: Counterscreen for Glucocerebrosidase Inhibitors: qHTS Assay for Coffee Bean alpha-Galactosidase at pH 5.9 (AID 998). In outline: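 Compounds were titrated from 0.7 nM to 77 uM against green coffee bean alpha-galactosidase (2 nM) using 80 uM fluorogenic 4-methylumbelliferyl substrate. After 20 min at room temperature, reactions were stopped at pH 10 and read by fluorescence.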

A number with no mark means an inactive call. Records with an inconclusive call do not appear. Active and inactive are the calls of the source. Unless noted, calls come from the whole dose curve; as a rule, active = well fitted curve in the direction sought with a large enough effect; inconclusive = small, poorly fitted or top-dose-only effect, or another doubt; inactive = no such curve, though single readings can be large; an effect the other way counts as inactive or inconclusive.

Sequence of Cytochrome P450 2C9 (Homo sapiens) (P11712 whole entry, looked up): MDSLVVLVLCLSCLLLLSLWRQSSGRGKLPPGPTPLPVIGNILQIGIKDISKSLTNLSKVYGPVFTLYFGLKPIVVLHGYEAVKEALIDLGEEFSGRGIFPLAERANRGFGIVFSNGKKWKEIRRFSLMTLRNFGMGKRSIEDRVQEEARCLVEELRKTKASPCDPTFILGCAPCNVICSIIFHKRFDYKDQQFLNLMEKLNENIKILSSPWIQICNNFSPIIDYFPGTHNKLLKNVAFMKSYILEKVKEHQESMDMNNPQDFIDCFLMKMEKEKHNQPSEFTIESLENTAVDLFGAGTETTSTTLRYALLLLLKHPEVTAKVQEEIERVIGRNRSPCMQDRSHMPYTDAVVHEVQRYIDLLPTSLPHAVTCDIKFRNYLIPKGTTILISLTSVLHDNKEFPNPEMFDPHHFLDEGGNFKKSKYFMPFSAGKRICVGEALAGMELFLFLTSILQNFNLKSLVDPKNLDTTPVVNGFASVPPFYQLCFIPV
Sequence of Cytochrome P450 1A2 (Homo sapiens) (P05177 whole entry, looked up): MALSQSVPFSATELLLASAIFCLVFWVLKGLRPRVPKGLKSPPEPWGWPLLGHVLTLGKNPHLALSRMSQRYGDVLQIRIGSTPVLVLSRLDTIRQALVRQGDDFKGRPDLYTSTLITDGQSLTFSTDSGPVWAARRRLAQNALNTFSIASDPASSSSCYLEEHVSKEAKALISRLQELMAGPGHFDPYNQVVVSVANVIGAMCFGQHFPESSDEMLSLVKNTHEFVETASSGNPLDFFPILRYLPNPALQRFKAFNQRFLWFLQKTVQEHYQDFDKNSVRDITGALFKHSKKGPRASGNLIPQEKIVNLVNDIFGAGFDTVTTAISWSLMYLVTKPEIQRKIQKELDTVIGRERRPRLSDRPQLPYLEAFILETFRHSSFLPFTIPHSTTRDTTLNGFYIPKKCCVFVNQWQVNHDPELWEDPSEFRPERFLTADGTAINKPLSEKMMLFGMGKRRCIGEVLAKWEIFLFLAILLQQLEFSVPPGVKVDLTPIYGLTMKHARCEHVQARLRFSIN
Sequence of Cytochrome P450 2C19 (Homo sapiens) (P33261 whole entry, looked up): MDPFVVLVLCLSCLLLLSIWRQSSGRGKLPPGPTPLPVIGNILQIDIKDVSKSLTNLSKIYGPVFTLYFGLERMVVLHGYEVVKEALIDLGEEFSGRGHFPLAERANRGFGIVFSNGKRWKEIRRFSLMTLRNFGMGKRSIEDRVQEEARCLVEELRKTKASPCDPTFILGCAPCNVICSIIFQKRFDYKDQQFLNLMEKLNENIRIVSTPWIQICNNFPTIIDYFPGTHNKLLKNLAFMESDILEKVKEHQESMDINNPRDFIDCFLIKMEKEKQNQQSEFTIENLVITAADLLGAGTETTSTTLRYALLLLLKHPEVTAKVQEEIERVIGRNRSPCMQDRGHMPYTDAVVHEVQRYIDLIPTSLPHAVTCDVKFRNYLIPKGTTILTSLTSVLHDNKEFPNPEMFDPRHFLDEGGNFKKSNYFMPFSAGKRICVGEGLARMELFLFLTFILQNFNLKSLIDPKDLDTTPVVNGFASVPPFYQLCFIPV
Sequence of 3',5'-cyclic-AMP phosphodiesterase 4B (Homo sapiens) (Q07343 whole entry, looked up): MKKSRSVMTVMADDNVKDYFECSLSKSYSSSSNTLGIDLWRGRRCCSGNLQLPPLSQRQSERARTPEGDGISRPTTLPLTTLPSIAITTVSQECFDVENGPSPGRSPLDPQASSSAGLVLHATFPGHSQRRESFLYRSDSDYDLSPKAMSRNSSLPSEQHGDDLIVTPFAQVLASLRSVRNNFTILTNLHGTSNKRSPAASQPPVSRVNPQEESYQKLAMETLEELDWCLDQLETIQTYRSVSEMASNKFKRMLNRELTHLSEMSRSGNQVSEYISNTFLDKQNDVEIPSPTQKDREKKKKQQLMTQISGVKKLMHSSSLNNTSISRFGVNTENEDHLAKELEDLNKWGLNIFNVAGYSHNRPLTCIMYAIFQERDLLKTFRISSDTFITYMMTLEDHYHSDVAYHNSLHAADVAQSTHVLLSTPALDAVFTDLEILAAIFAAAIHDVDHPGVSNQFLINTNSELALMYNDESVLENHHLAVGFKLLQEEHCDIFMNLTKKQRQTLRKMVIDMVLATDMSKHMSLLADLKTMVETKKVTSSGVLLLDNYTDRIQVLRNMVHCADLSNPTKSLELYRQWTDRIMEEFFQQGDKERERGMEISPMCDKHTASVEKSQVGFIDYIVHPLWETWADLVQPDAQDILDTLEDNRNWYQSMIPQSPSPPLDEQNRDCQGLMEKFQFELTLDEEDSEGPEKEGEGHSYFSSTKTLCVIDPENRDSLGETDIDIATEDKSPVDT
Sequence of Cytochrome P450 3A4 (Homo sapiens) (P08684 whole entry, looked up): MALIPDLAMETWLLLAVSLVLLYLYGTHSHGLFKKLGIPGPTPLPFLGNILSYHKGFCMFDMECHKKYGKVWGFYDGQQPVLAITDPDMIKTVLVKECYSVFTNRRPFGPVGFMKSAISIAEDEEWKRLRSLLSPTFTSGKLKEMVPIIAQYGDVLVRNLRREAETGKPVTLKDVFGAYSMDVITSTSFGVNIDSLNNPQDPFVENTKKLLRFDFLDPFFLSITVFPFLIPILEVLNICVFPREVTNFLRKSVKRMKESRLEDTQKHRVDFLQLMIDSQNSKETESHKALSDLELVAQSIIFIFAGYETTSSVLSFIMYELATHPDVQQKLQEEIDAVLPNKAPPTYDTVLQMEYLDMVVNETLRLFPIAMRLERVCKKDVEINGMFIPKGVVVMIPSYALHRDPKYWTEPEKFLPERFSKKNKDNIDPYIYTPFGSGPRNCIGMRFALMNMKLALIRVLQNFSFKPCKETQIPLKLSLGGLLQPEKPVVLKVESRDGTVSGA

In the case of `COC(=O)C1(C)C=C2C(=C(C)C(=O)C2C)CN1` (stereo not given), in assay [1], the Potency is 31.6 µM (active). The outcome in assay [2] and in assay [3] was inactive.

With `O=C(O)[C@@H]1C[C@H]1[C@@H](NP(=O)(c1ccccc1)c1ccccc1)c1ccccc1`, the Potency result in assay [1] is “inactive”. Further, the outcome in assay [2] and in assay [3] was inactive.

On to `COc1ccc2c(c1O)-c1c(OC)c(OC)cc3c1[C@@H](C2)N(C)CC3`, for which the values for the Potency in assay [1], in assay [4] and in [5] were 15.8 µM (active), more than 46 µM and more than 46 µM, respectively. The Potency result in [6], in assay [7], in assay [8] and in assay [9] was “inactive” each time. For the same molecule, the molecule was called inactive in assay [10].

As to `CC[C@@]12CCCN3CC[C@@]4(c5ccc(OC)c(O)c5N(C(C)=O)[C@H]4CC1)[C@H]32`, the Potency entry in [1] and in assay [6] was “inactive” in each case. The Potency in assay [4] was more than 46 µM; in assay [5], more than 46 µM; in assay [8] it was 0.794 µM (active). For the same molecule, the outcome in [2] and in assay [3] was inactive.

For the molecule `C[C@H]1C(=O)O[C@H]2CCN3CC=C(COC(=O)[C@](C)(O)[C@@]1(C)O)[C@H]23`, the Potency result in [1], in [6], in [11] and in assay [8] was “inactive” in each case. The Potency in assay [4] and in assay [5] was more than 46 µM each time. Besides, the call in [2] was inactive.

For `CCN1C[C@@]2(C)CC[C@H](O)[C@@]34[C@@H]5C[C@H]6[C@H](O)[C@@H]5[C@](O)(C[C@@H]6OC)[C@H](C[C@@H]23)[C@H]14`, the Potency entry in [1], in assay [6], in assay [11] and in assay [8] was “inactive” throughout. Besides, the Potency in assay [4] and in assay [5] was more than 46 µM in each case. Further, the outcome in assay [2] was inactive.

As for `C/C=C1\C[C@H](C)[C@](O)(CO)C(=O)OCC2=CCN3CC[C@@H](OC1=O)[C@@H]23`, the Potency entry in assay [1], in [6], in [11] and in assay [8] was “inactive” each time. Besides, the Potency in assay [4] and in assay [5] was more than 46 µM each time. Further, the molecule was called inactive in assay [2].

As for `CC(C)[C@]1(NC(=O)[C@H]2C=C3c4cccc5[nH]cc(c45)C[C@H]3N(C)C2)O[C@@]2(O)[C@H]3CCCN3C(=O)[C@H](Cc3ccccc3)N2C1=O`, the Potency in assay [1] is 31.6 µM (active); in assay [4], more than 46 µM; in [5] it was more than 46 µM; in [8], 2 µM (active). Further, the Potency entry in [11] was “inactive”.

On to `O=P(c1ccccc1)(c1ccccc1)N1CC2(CC2)CC(O)(c2ccccc2)C1` (stereo not given), for which, in assay [1], the Potency entry is “inactive”. In addition, the result in assay [2] was inactive.

On to `CN1C[C@H](CO)C=C2c3cccc4[nH]cc(c34)C[C@H]21`, for which the Potency in assay [1] is 1 µM (active); in [4] it was more than 46 µM; in [5] it was more than 46 µM; in assay [11], 0.0251 µM (active). For the same molecule, the molecule was classed as inactive in [2] and in [3].

For the molecule `CC(C)[C@H]1C(=O)N2CCC[C@@H]2[C@]2(O)O[C@@](NC(=O)[C@H]3C=C4c5cccc6[nH]cc(c56)C[C@H]4N(C)C3)(C(C)C)C(=O)N12`, the Potency in assay [1] was 31.6 µM (active); in assay [4], more than 46 µM; in assay [5], more than 46 µM. For the same molecule, in [11], the Potency result is “inactive”.

On to `C[C@]12Cc3cn4c(nc3C=C1CC[C@H]1[C@@H]2CC[C@@]2(C)[C@H]1CC[C@@]2(O)C#N)nc1ccccc14`, for which the Potency in [1] is 15.8 µM (active); in assay [4], more than 46 µM; in [5] it was more than 46 µM; in assay [13] it was 10 µM (active). The result in assay [3], in assay [16], in assay [18], in [19] and in [20] was inactive. Moreover, the Potency entry in [12], in assay [7], in [14], in [15] and in assay [17] was “inactive” throughout.

`CCN(CC)c1ncnc2c1ncn2[C@@H]1O[C@@H](COP(=O)(O)OP(=O)(O)C(Br)(Br)P(=O)(O)O)[C@H](O)[C@H]1O`: the Potency in [1] was 39.8 µM (active); in assay [4] it was more than 46 µM; in assay [5], more than 46 µM; in [11], 0.631 µM (active). The result in assay [2] and in assay [3] was inactive.

For `CC[C@H]1[C@@H]2C[C@@H]3[C@@H]4N(C)c5ccccc5[C@@]45C[C@@H]([C@H]2[C@@H]5O)N3[C@@H]1O`, the Potency result in assay [1], in assay [6] and in assay [8] was “inactive” throughout. For the same molecule, the results for the Potency in [4], in assay [5] and in [11] were more than 46 µM, more than 46 µM and 3.16 µM (active), respectively.

These data come from PubChem BioAssay (NCATS).
